# Assay results taken from PubChem BioAssay AID1159580 (chemical genetic matrix, 2015).
# Values joined by “and” are separate entries in the source; they are usually repeats but may differ in a detail not shown here. Equal entries are not always repeated. Hit rate of the full screen: of about 5,500 compounds, about 2,000 (36%) were called active. Roughly 18% stayed inconclusive and do not appear here. No stated cut-off is given here; in the data, active means normalized growth mostly below about 0.91 (no sharp cut-off); inconclusive means no clear call, values can overlap the other calls; inactive means mostly above about 0.92. The list shows a part of the results. A structure can be active in one record and inactive in another.
# Test: chemical genetic growth profiling, strain panel (AID 1159580);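 further: tested at 20 µM; growth read once vehicle control cultures reached saturation at 30 °C; 1 = growth at the plate median or of vehicle wells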
# Conditions: S. cerevisiae deletion strains, growth OD
compound,measurement,setting,value
C=CCCCCCCCCC(=O)O,normalized growth,"locus YAL021C, strain ccr4, stronger effect = lower value",0.996 (inactive) and 1 (inactive)
same,normalized growth,"locus YAL026C, strain drs2, stronger effect = lower value",0.984 (inactive) and 0.932 (inactive)
same,normalized growth,"locus YAL030W, strain snc1, stronger effect = lower value",0.973 (inactive) and 0.992 (inactive)
same,normalized growth,"locus YBL061C, strain skt5, stronger effect = lower value",0.968 (inactive) and 1 (inactive)
same,normalized growth,"locus YBR009C, strain hhf1, stronger effect = lower value",0.977 (inactive) and 0.983 (inactive)
same,normalized growth,"locus YBR023C, strain chs3, stronger effect = lower value",0.977 (inactive) and 0.985 (inactive)
same,normalized growth,"locus YBR171W, strain sec66, stronger effect = lower value",0.983 (inactive) and 0.976 (inactive)
same,normalized growth,"locus YBR231C, strain swc5, stronger effect = lower value",0.989 (inactive) and 1.01 (inactive)
same,normalized growth,"locus YBR279W, strain paf1, stronger effect = lower value",0.975 (inactive) and 0.985 (inactive)
same,normalized growth,"locus YCL011C, strain gbp2, stronger effect = lower value",0.978 (inactive) and 0.989 (inactive)
same,normalized growth,"locus YCL016C, strain dcc1, stronger effect = lower value",0.988 (inactive) and 0.992 (inactive)
same,normalized growth,"locus YCL061C, strain MRC1, stronger effect = lower value",0.99 (inactive) and 0.991 (inactive)
same,normalized growth,"locus YCL069W, strain vba3, stronger effect = lower value",0.989 (inactive) and 0.991 (inactive)
same,normalized growth,"locus YCR088W, strain abp1, stronger effect = lower value",0.978 (inactive) and 1 (inactive)
same,normalized growth,"locus YDL005C, strain med2, stronger effect = lower value",0.962 (inactive) and 1 (inactive)
same,normalized growth,"locus YDL040C, strain nat1, stronger effect = lower value",0.974 (inactive) and 0.994 (inactive)
same,normalized growth,"locus YDR001C, strain nth1, stronger effect = lower value",0.978 (inactive) and 1 (inactive)
same,normalized growth,"locus YDR069C, strain doa4, stronger effect = lower value",0.984 (inactive) and 0.997 (inactive)
same,normalized growth,"locus YDR137W, strain rgp1, stronger effect = lower value",0.988 (inactive) and 0.986 (inactive)
same,normalized growth,"locus YDR159W, strain sac3, stronger effect = lower value",1 (inactive) and 1.06 (inactive)
same,normalized growth,"locus YDR195W, strain ref2",1 (inactive) and 1.09 (inactive)
same,normalized growth,"locus YDR297W, strain sur2, stronger effect = lower value",0.978 (inactive) and 0.998 (inactive)
same,normalized growth,"locus YDR334W, strain swr1, stronger effect = lower value",0.988 (inactive) and 0.976 (inactive)
same,normalized growth,"locus YDR335W, strain msn5, stronger effect = lower value",0.981 (inactive) and 0.965 (inactive)
same,normalized growth,"locus YDR392W, strain spt3, stronger effect = lower value",0.898 (inactive) and 0.647 (active)
same,normalized growth,"locus YEL003W, strain gim4, stronger effect = lower value",0.984 (inactive) and 0.981 (inactive)
same,normalized growth,"locus YEL037C, strain rad23, stronger effect = lower value",0.969 (inactive) and 0.972 (inactive)
same,normalized growth,"locus YEL061C, strain CIN8 (second series), stronger effect = lower value",0.982 (inactive) and 0.992 (inactive)
same,normalized growth,"locus YER015W, strain faa2, stronger effect = lower value",0.985 (inactive) and 0.992 (inactive)
same,normalized growth,"locus YER016W, strain bim1, stronger effect = lower value",0.978 (inactive) and 0.985 (inactive)
same,normalized growth,"locus YER111C, strain swi4, stronger effect = lower value",0.981 (inactive) and 1 (inactive)
same,normalized growth,"locus YER155C, strain BEM2 (second series), stronger effect = lower value",0.977 (inactive) and 0.947 (inactive)
same,normalized growth,"locus YFR010W, strain ubp6, stronger effect = lower value",1.02 (inactive) and 0.951 (inactive)
same,normalized growth,"locus YGL167C, strain pmr1, stronger effect = lower value",0.961 (inactive) and 0.995 (inactive)
same,normalized growth,"locus YGL173C, strain kem1, stronger effect = lower value",0.984 (inactive) and 0.975 (inactive)
same,normalized growth,"locus YGL227W, strain vid30, stronger effect = lower value",0.97 (inactive) and 1 (inactive)
same,normalized growth,"locus YGL240W, strain doc1, stronger effect = lower value",0.976 (inactive) and 0.911 (inactive)
same,normalized growth,"locus YGL253W, strain hxk2, stronger effect = lower value",0.983 (inactive) and 0.978 (inactive)
same,normalized growth,"locus YHR013C, strain ard1, stronger effect = lower value",1.21 [resistant] (active) and 0.965 (inactive)
same,normalized growth,"locus YHR027C, strain rpn1, stronger effect = lower value",0.981 (inactive) and 0.971 (inactive)
same,normalized growth,"locus YHR030C, strain SLT2, stronger effect = lower value",0.948 (inactive) and 0.105 (active)
same,normalized growth,"locus YHR079C, strain IRE1, stronger effect = lower value",0.979 (inactive) and 0.111 (active)
same,normalized growth,"locus YHR142W, strain chs7, stronger effect = lower value",1.01 (inactive) and 0.926 (inactive)
same,normalized growth,"locus YJL092W, strain hpr5, stronger effect = lower value",0.979 (inactive) and 0.99 (inactive)
same,normalized growth,"locus YJL095W, strain BCK1 (second series), stronger effect = lower value",0.98 (inactive) and 0.996 (inactive)
same,normalized growth,"locus YJL095W, strain BCK1, stronger effect = lower value",0.974 (inactive) and 0.136 (active)
same,normalized growth,"locus YJL115W, strain asf1, stronger effect = lower value",0.974 (inactive) and 0.969 (inactive)
same,normalized growth,"locus YJL129C, strain trk1, stronger effect = lower value",0.984 (inactive) and 0.778 (active)
same,normalized growth,"locus YJL154C, strain vps35, stronger effect = lower value",0.978 (inactive) and 0.995 (inactive)
same,normalized growth,"locus YJL164C, strain tpk1, stronger effect = lower value",0.973 (inactive) and 0.929 (inactive)
same,normalized growth,"locus YJL166W, strain qcr8, stronger effect = lower value",0.993 (inactive) and 0.959 (inactive)
same,normalized growth,"locus YJL187C, strain SWE1, stronger effect = lower value",0.979 (inactive) and 0.99 (inactive)
same,normalized growth,"locus YJR066W, strain TOR1, stronger effect = lower value",0.928 (inactive) and 0.0525 (active)
same,normalized growth,"locus YKL160W, strain elf1, stronger effect = lower value",0.997 (inactive) and 0.97 (inactive)
same,normalized growth,"locus YKR026C, strain gcn3, stronger effect = lower value",0.951 (inactive) and 0.98 (inactive)
same,normalized growth,"locus YKR091W, strain srl3, stronger effect = lower value",0.986 (inactive) and 0.997 (inactive)
same,normalized growth,"locus YLL001W, strain dnm1, stronger effect = lower value",0.978 (inactive) and 0.993 (inactive)
same,normalized growth,"locus YLL026W, stronger effect = lower value",0.975 (inactive) and 0.996 (inactive)
same,normalized growth,"locus YLL041C, strain sdh2, stronger effect = lower value",0.992 (inactive) and 0.988 (inactive)
same,normalized growth,"locus YLR027C, strain aat2, stronger effect = lower value",0.987 (inactive) and 0.983 (inactive)
same,normalized growth,"locus YLR113W, strain HOG1, stronger effect = lower value",1.1 (inactive) and 0.156 (active)
same,normalized growth,"locus YLR221C, strain rsa3, stronger effect = lower value",0.984 (inactive) and 0.937 (inactive)
same,normalized growth,"locus YLR258W, strain gsy2, stronger effect = lower value",0.981 (inactive) and 1.01 (inactive)
same,normalized growth,"locus YLR262C, strain YPT6 (second series), stronger effect = lower value",0.978 (inactive) and 0.977 (inactive)
same,normalized growth,"locus YLR320W, strain mms22, stronger effect = lower value",0.998 (inactive) and 0.925 (inactive)
same,normalized growth,"locus YLR342W, strain FKS1, stronger effect = lower value",0.98 (inactive) and 0.989 (inactive)
same,normalized growth,"locus YLR357W, strain rsc2, stronger effect = lower value",0.948 (inactive) and 0.927 (inactive)
same,normalized growth,"locus YLR370C, strain arc18, stronger effect = lower value",0.987 (inactive) and 1 (inactive)
same,normalized growth,"locus YLR384C, strain iki3, stronger effect = lower value",0.968 (inactive) and 0.985 (inactive)
same,normalized growth,"locus YML120C, strain ndi1, stronger effect = lower value",0.997 (inactive) and 0.931 (inactive)
same,normalized growth,"locus YMR058W, strain fet3, stronger effect = lower value",0.981 (inactive) and 0.952 (inactive)
same,normalized growth,"locus YMR125W, strain sto1, stronger effect = lower value",0.938 (inactive) and 0.956 (inactive)
same,normalized growth,"locus YMR129W, stronger effect = lower value",0.993 (inactive) and 0.997 (inactive)
same,normalized growth,"locus YMR205C, strain PFK2, stronger effect = lower value",0.966 (inactive) and 1.04 (inactive)
same,normalized growth,"locus YMR231W, strain pep5, stronger effect = lower value",0.97 (inactive) and 0.951 (inactive)
same,normalized growth,"locus YNL071W, strain lat1, stronger effect = lower value",0.982 (inactive) and 0.953 (inactive)
same,normalized growth,"locus YNL183C, strain NPR1, stronger effect = lower value",0.933 (inactive) and 0.0268 (active)
same,normalized growth,"locus YNL209W, strain ssb2, stronger effect = lower value",0.979 (inactive) and 0.984 (inactive)
same,normalized growth,"locus YNL248C, strain rpa49, stronger effect = lower value",1.01 (inactive) and 0.852 (active)
same,normalized growth,"locus YNL322C, strain KRE1 (second series), stronger effect = lower value",0.981 (inactive) and 0.991 (inactive)
same,normalized growth,"locus YNR049C, strain mso1, stronger effect = lower value",0.979 (inactive) and 0.992 (inactive)
same,normalized growth,"locus YOR001W, strain rrp6, stronger effect = lower value",0.987 (inactive) and 0.93 (inactive)
same,normalized growth,"locus YOR070C, strain gyp1, stronger effect = lower value",0.974 (inactive) and 0.975 (inactive)
same,normalized growth,"locus YOR080W, strain dia2, stronger effect = lower value",0.965 (inactive) and 0.987 (inactive)
same,normalized growth,"locus YOR083W, strain WHI5, stronger effect = lower value",1.01 (inactive) and 0.909 (inactive)
same,normalized growth,"locus YOR106W, strain vam3, stronger effect = lower value",1.01 (inactive) and 0.925 (inactive)
same,normalized growth,"locus YOR231W, strain MKK1, stronger effect = lower value",0.953 (inactive) and 0.105 (active)
same,normalized growth,"locus YOR265W, strain rbl2, stronger effect = lower value",0.981 (inactive) and 0.986 (inactive)
same,normalized growth,"locus YOR270C, strain vph1, stronger effect = lower value",1.01 (inactive) and 0.771 (active)
same,normalized growth,"locus YOR290C, strain snf2, stronger effect = lower value",0.992 (inactive) and 0.916 (inactive)
same,normalized growth,"locus YPL051W, strain arl3, stronger effect = lower value",0.986 (inactive) and 0.967 (inactive)
same,normalized growth,"locus YPL078C, strain atp4, stronger effect = lower value",0.982 (inactive) and 0.88 (active)
same,normalized growth,"locus YPL106C, strain sse1, stronger effect = lower value",0.988 (inactive) and 1.04 (inactive)
same,normalized growth,"locus YPL240C, strain hsp82, stronger effect = lower value",0.986 (inactive) and 1 (inactive)
same,normalized growth,"locus YPL256C, strain CLN2, stronger effect = lower value",1.01 (inactive) and 0.114 (active)
